TDP1 cell noCPT = qHTS for Inhibitors of human tyrosyl-DNA phosphodiesterase 1 (TDP1): qHTS in cells in absence of CPT. DT40 Tdp1-/- hTDP1 cells, no CPT, ATP luminescence, 48 h. actives 15% (n = 420,000). AID 686978, 2013. Potency, µM (series often up to 46.2 µM), most hits filed as inhibitors; note: nearly all actives have a fitted effect of over 55% in size
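Growth kinetics read by CellTiter-Glo luminescence after ≥48 hr at 37 °C. Cells: DT40 Tdp1-/- stably carrying human TDP1, 400 per well, compound exposure in the absence of CPT (DMSO vehicle).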
TDP1 cell CPT = DT40-hTDP1 cell growth loss with CPT | chicken DT40 Tdp1-/-;hTDP1 cells + 20 nM CPT, ATP luminescence, 48 h | Potency, µM (top dose mostly 46.2 µM), usual class: inhibitors | actives 12% (n = 420,000); note: nearly all actives have a fitted effect of over 55% in size
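Cell growth measured by CellTiter-Glo luminescence after a minimum 48 h, 37 C compound exposure with 20 nM CPT in Tdp1-knockout DT40 cells stably expressing hTDP1, seeded 400/well; qHTS titration format.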
ClpP mod = qHTS Assay for Activators of ClpP | ATP-dependent Clp protease proteolytic subunit (Bacillus subtilis (strain 168)), P80244 | purified B. subtilis ClpP, FRET peptide cleavage, 20 min | Potency, µM (titrated, usually from 57.5 µM) | actives 1.9% (n = 340,000) | AID 651965, 2013; active = well fitted falling curve with a large enough effect; inconclusive = small, poorly fitted or top-dose-only effect; inactive = no such curve, though single readings can be large or run the other way; note: the source files actives as falling curves though it sought activators and does not explain the sign; nearly all actives have a fitted effect of over 65% in size
Target sequence (P80244 whole entry, looked up): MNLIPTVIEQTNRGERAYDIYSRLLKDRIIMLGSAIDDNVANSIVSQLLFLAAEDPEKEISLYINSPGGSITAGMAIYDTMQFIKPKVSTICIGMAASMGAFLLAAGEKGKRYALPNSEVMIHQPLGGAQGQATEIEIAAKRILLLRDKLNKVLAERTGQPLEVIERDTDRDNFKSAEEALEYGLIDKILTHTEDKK
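FRET quenching reversal measured ClpP activation: 10 microg/mL B. subtilis ClpP at pH 8 with the FRET-FV decapeptide, read at 430 nm after 320 nm excitation. The 20-min minus 0-min signal was scaled between DMSO/no-enzyme wells and ADEP (5.8 microM final).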
TDP1 block = inhibitors of human tyrosyl-DNA phosphodiesterase TDP1. recombinant TDP1, AlphaScreen DNA substrate cleavage. Potency, µM (highest dose often 130 µM), actives largely listed as inhibitors. actives 0.28% (n = 350,000); note: nearly all actives have a fitted effect of over 40% in size
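Signal: AlphaScreen proximity between streptavidin donor and anti-FITC acceptor beads on intact substrate. Reaction: Tdp1 1 nM, substrate 15 nM final, 5 min RT after 15 min compound preincubation.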
Hits are given with their value; – = inactive; ? = inconclusive; · = no result given; [ ] = remark or other dose. An excerpt weighted towards active compounds, which were near 17% of everything screened. Unless noted, calls come from the whole dose curve; as a rule, active = well fitted curve in the direction sought with a large enough effect; inconclusive = small, poorly fitted or top-dose-only effect, or another doubt; inactive = no such curve, though single readings can be large; an effect the other way counts as inactive or inconclusive.

SMILES | TDP1 cell noCPT | TDP1 cell CPT | ClpP mod | TDP1 block
CCOC(=O)C1=C(C)NC(C)=C(C(=O)OCC)C1c1ccc([N+](=O)[O-])s1 | 10.3µM | 14.6µM | – | –
Cc1ccc(NC(=O)Cc2ccc3c(c2)CCCC3)cc1C | – | – | – | –
NCCSc1nc2ccccc2s1 | 11µM | ? | – | ·
COc1ccc(N2CCN(CCCNC(=O)Cn3c(-c4cccs4)cc4ccccc43)CC2)cc1 | 23µM | 18µM | – | –
CCCCNc1ncnc2[nH]ncc12 | – | ? | – | ·
CCOc1ccccc1C(=O)N(Cc1ccco1)Cc1ccccc1F | 21µM | 21µM | – | –
CCOc1ccccc1NC(=O)c1c(NCc2ccc(C)o2)sc2c1CCCCC2 | 2.9µM | 4.6µM | – | –
COCCCN=C(c1ccco1)n1c(=S)nc(-c2ccco2)n(CCCOC)c1=S | ? | 25.9µM | – | ·
COc1ccc2[nH]c(=O)c(CNc3cccc(C)c3)cc2c1 | 12µM | 13µM | – | –
CC(=C/c1ccccc1)/C=N/Nc1nc(N2CCCCC2)nc(N2CCCCC2)n1 | ? | – | – | –
CCCCN1CCNC[C@H]1Cc1ccc(O)cc1 | – | – | – | ·
O=C(Oc1cc(-c2ccccc2)no1)c1ccc(Cl)cc1 | ? | ? | 40µM | –
COc1ccccc1N1CCN(S(=O)(=O)c2c(C(=O)N3CCOCC3)c(C)n(C)c2C)CC1 | ? | ? | – | –
COc1ccc(/C=C/C(=O)Nc2sc3c(c2C(N)=O)CCCC3)cc1 | – | – | – | –[12.3 µM]
O=C(N/N=C\c1ccc2c(c1)OCO2)c1cncc(Br)c1 | – | – | · | 50µM
CC(=O)N1N=C(c2cccc([N+](=O)[O-])c2)OC1c1cccc(Br)c1 (centres undefined) | ? | – | · | –
COC(=O)c1[nH]c2ccc(F)cc2c1NC(=O)Nc1ccc(OC)cc1 | 6.51µM | ? | – | –
COC(=O)c1ccccc1NC(=O)Cn1ncc2c(C)n(Cc3ccc(F)cc3)c(C)c2c1=O | ? | 21µM | ? | –
O=C(Nc1ccc2ncccc2c1)Nc1ccc2ncccc2c1 | 8.2µM | 20.6µM | – | ·
O=C(Cn1c2ncccc2c(=O)n1-c1ccccc1)Nc1ccc(F)c(F)c1 | – | – | – | –
CCN(CC)S(=O)(=O)c1ccc(N2CCN(S(=O)(=O)c3ccccc3C#N)CC2)nc1 | ? | ? | – | –
Cn1nc(SCc2ccccc2)c(=O)[nH]c1=O | – | – | – | ·
Cc1ncoc1C(=O)N1CCOc2ccc(CN3CCN(c4ccccn4)CC3)cc2C1 | ? | –[9.04 µM] | · | ·
CCC1CN(C(=O)Nc2ccc(C(=O)O)cc2)c2cc(Cl)ccc2O1 (centres undefined) | – | – | – | –
O=C1c2ccccc2C(=O)N1OS(=O)(=O)c1ccccc1 | · | · | · | –
SMILES | TDP1 cell noCPT | TDP1 cell CPT | ClpP mod | TDP1 block
O=C(c1cccnc1)N1c2ccccc2Sc2ccccc21 | 14.6µM | 14.6µM | · | –
Cc1cccc(NC(=O)C(=O)NCC2CCCN2S(=O)(=O)c2cccs2)c1C (centres undefined) | ? | 20.6µM | – | ·
CC(=O)Nc1ccc(Nc2nc(-c3sc(NC(C)=O)nc3C)cs2)cc1 | 13µM | 16.4µM | · | ·
Cc1ccc(S(=O)(=O)N(CC(=O)Nc2c(C)cccc2C)c2cccc(Cl)c2)cc1 | 15µM | ? | – | –
CCC1CN(S(=O)(=O)c2cc(-c3cc(C)no3)ccc2OC)c2cc(C)ccc2O1 (centres undefined) | 23µM | 18µM | – | –
C=C1CCC[C@]2(C)C[C@H]3OC(=O)C(CNCC(C)C)[C@H]3CC12 (some centres undefined) | 16µM | ? | – | ·
N#Cc1ccccc1Cn1c(=O)n(C2CCCC2)c(=O)c2ccccc21 | 18µM | 16µM | – | –
CC1(C)Cc2cccc(OCC(=O)OCC(=O)Nc3ccccc3)c2O1 | – | – | – | ·
C[C@@H]1COc2cccc(N3CCN(Cc4ccccc4F)CC3)c2S(=O)(=O)N1 | – | – | – | ·
Cc1ccc(C(=O)NC(C)c2ccc(F)cc2)cc1 (centres undefined) | – | – | – | –
N/C(=N\NS(=O)(=O)c1ccccc1C(F)(F)F)c1ccccn1 | – | – | – | –
CCCN(C)C[C@@H]1OCCCC[C@@H](C)Oc2ccc(NS(=O)(=O)c3ccc(OC)cc3)cc2C(=O)N([C@H](C)CO)C[C@@H]1C | ? | ? | – | ·
Cn1c(=O)c2c(ncn2CC(=O)OCC(=O)c2ccc(Cl)cc2)n(C)c1=O | – | – | – | –
COCCCn1c2nc3ccccc3nc2c2c(=O)n(-c3ccccc3OC)cnc21 | – | ? | ? | –
COc1ccc(-c2cc(C)no2)cc1S(=O)(=O)N1CCOc2ccccc21 | 18µM | ? | – | –
Oc1ccc(Nc2nc(-c3ccc4ccccc4c3)cs2)cc1 | · | · | · | –
Cn1c(CNC(=O)C(Cc2ccccc2)NC(=O)c2ccccc2F)cc(=O)n(C)c1=O (centres undefined) | – | – | – | –
OC(c1ccccc1)(c1nc(-c2ccc3ccccc3c2)cs1)C(F)(F)F (centres undefined) | ? | 21µM | – | ·
CCCOc1ccc(-c2nonc2NC(=O)c2oc3ccc(C)cc3c2C)cc1OCCC | ? | 9.2µM | – | –
COc1ccc2c(c1)CC/C2=N\OC(=O)c1ccccc1OC | – | – | – | –
O=C(Nc1cccc(-c2ccc(F)cc2)c1)C1CCCN(C(=O)c2cscn2)C1 (centres undefined) | ? | 13µM | – | –
COc1ccc(CCNC(=O)CN(c2ccccc2)S(=O)(=O)N(C)C)cc1OC | – | – | – | –
COc1ccc(C(=O)NNC(=S)NC(=O)/C=C/c2cccs2)cc1 | ? | ? | · | –
COc1ccc(Br)cc1/C=N/NC(=O)CN1CCN(Cc2ccccc2)CC1 | – | – | · | –
CCN(C(=O)CSc1nc2ccccc2n1CC(=O)Nc1ccccc1C)c1ccccc1 | 21µM | ? | – | –
CC(=O)N1CCOc2cc(S(=O)(=O)Nc3c(C)cccc3C(C)C)c(Cl)cc21 | ? | ? | – | 8.91µM
COC(=O)c1cc(NC(=O)c2ccccc2)c(=O)oc1C/C=N\OCc1ccc(Cl)cc1Cl | ? | – | – | –
COC(=O)c1ccc(C2=NOC(C)(c3sc(-c4ccc(Cl)cc4)nc3C)C2)cc1 (centres undefined) | ? | ? | 25µM | –
CCOc1ncccc1C(=O)NCc1ccc(OC)cc1 | 14.6µM | 16.4µM | – | –
Cc1ccccc1OCc1occc1C(=O)Nc1cccc(-n2cnnn2)c1 | 18.4µM | 23.1µM | – | –
